Results from PubChem BioAssay (NCATS).
Where “and” joins values, the source holds several entries; their conditions need not be identical. Equal values may be shown once. Inconclusive results are not listed. Where a call stands in place of a potency, no number is given. Some compounds were tested as several samples or in several runs, with calls that do not always agree. Calls of active or inactive are those of the source. The call rests on the fitted dose curve; in most records, active means well fitted cell-killing curve with a large enough effect; inconclusive means small, poorly fitted or top-dose-only effect, or effect the other way; inactive means no such curve, though single readings can be large or run the other way.

Assay: Viability qHTS for spleen associated tyrosine kinase inhibitor (SYKi) naive MV4-11 cells (AID 1963823); further: nearly all actives have a fitted effect of over 40% in size
Conditions: MV4-11 AML viability, CellTiter-Glo luminescence, 72 h; series mostly up to 45 µM
How it was run: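 qHTS, SYK inhibitor-naive MV4-11; 500 cells/well; 72 hr compound exposure, 37 C; CellTiter-Glo added, 10 min RT; luminescence read.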
Potency means the concentration at half of the fitted maximal effect.

Compound | Potency
C[C@@H](c1ncncc1F)[C@](O)(Cn1cncn1)c1ccc(F)cc1F | inactive
C=CC(=O)Nc1cc2c(Nc3ccc(F)c(Cl)c3)ncnc2cc1OCCCN1CCOCC1 | 596 nM (active) and 742 nM (active)
Oc1c(Cl)cc(Cl)c2cccnc12 | 5.25 µM (active)
CC[N+](CC)(CC)CCOc1cccc(OCC[N+](CC)(CC)CC)c1OCC[N+](CC)(CC)CC | inactive
C#CCN[C@@H]1CCc2ccccc21 | inactive
Fc1cc(-c2cccc3ncc(-c4cnn(C5CCNCC5)c4)nc23)cc(F)c1CN1CCOCC1 | 259 nM (active) and 372 nM (active)
O=C1CSC(=O)N1C(CCc1ccncc1)COc1ccc(-c2cccc([N+](=O)[O-])c2)cc1 (stereo not given) | 7.42 µM (active)
NC(=O)c1cccc2cn(-c3ccc([C@@H]4CCCNC4)cc3)nc12 | 9.2 µM (active) and 14.8 µM (active)
C1COC(NC(C2CC2)C2CC2)=N1 | inactive
COc1cc2c(cc1OC)CN(CCc1ccc(NC(=O)c3cc(OC)c(OC)cc3NC(=O)c3cnc4ccccc4c3)cc1)CC2 | inactive
CCCCOc1c(C(=O)c2c(F)cc(C)cc2F)cnc2n[nH]cc12 | 651 nM (active) and 1.32 µM (active)
CC(C)CC(=O)Nc1n[nH]c2c1CN(C(=O)C1CCN(C)CC1)C2(C)C | 206 nM (active) and 417 nM (active)
Cc1nc2n(c(=O)c1CCN1CCC(c3noc4cc(F)ccc34)CC1)CCCC2 | inactive
CCn1cc(C(=O)O)c(=O)c2cc(F)c(N3CCNCC3)cc21 | inactive
CNC1CCCN(c2c(F)cc3c(=O)c(C(=O)O)cn(C4CC4)c3c2OC)C1 (stereo not given) | inactive
Clc1ccc(C2(c3ccc(-c4cn[nH]c4)cc3)CCNCC2)cc1 | 2.31 µM (active) and 2.63 µM (active)
CC(=O)N(O)CCCCCNC(=O)CCC(=O)N(O)CCCCCNC(=O)CCC(=O)N(O)CCCCCN | 6.61 µM (active)
CO[C@@H]1COCC[C@@H]1N[C@@H]1CC[C@@](C(=O)N2CCc3ncc(C(F)(F)F)cc3C2)(C(C)C)C1 | inactive
Cc1cnc(CNC(=O)c2c(=O)c3ccc(N4CCCN(C)CC4)nc3n3c2sc2ccccc23)cn1 | 0.841 µM (active)
Nc1cc(C(Cl)=C(Cl)Cl)c(S(N)(=O)=O)cc1S(N)(=O)=O | inactive
CCOC(=O)C1=C(N)Oc2ccc(Br)cc2C1C(C#N)C(=O)OCC (stereo not given) | 13.2 µM (active) and inactive
Cc1cnc(Nc2ccc(N3CCN(C)CC3)cc2)nc1Nc1cccc(S(=O)(=O)NC(C)(C)C)c1 | 0.103 µM (active)
N=c1nc(N2CCCCC2)cc(N)n1O | inactive
CCOC(=O)c1ncn2c1CN(C)C(=O)c1cc(F)ccc1-2 | inactive
CCCn1c(=O)c2[nH]c(-c3cnn(Cc4cccc(C(F)(F)F)c4)c3)nc2n(CC)c1=O | inactive

Assay: Viability qHTS for spleen associated tyrosine kinase inhibitor (SYKi) drug resistant MV4-11 cells (AID 1963824); further: nearly all actives have a fitted effect of over 35% in size
Conditions: SYKi-resistant MV4-11 viability, CellTiter-Glo, 72 h; series mostly up to 45 µM
How it was run: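 SYK inhibitor-resistant MV4-11 AML cells, 500 per well, added to predispensed compounds and incubated 72 hr at 37 C, 5% CO2. Viability measured by CellTiter-Glo luminescence after 10 min at room temperature.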

Compound | Potency
O=c1oc2c(O)c(O)cc3c(=O)oc4c(O)c(O)cc1c4c23 | inactive
Cc1nnc(NS(=O)(=O)c2ccc(N)cc2)s1 | inactive
NC1=N[C@H]2[C@H](CS[C@H]2CCCCC(=O)O)N1 | inactive
Nc1ccn([C@@H]2CS[C@H](CO)O2)c(=O)n1 | inactive
N#Cc1ccc(C(c2ccc(C#N)cc2)n2cncn2)cc1 | inactive
CC(C)Cn1cnc2c(N)nc3ccccc3c21 | inactive
c1ccc([C@H]2CN3CCSC3=N2)cc1 | inactive
Cn1ccc2cc3c(cc21)CCN3C(=O)Nc1cccnc1 | inactive
C=CCn1c(=O)c2cnc(Nc3ccc(N4CCN(C)CC4)cc3)nc2n1-c1cccc(C(C)(C)O)n1 | 259 nM (active) and 372 nM (active)
CC(=O)OCC(CCn1cnc2cnc(N)nc21)COC(C)=O | inactive
OC[C@H]1O[C@@H](OCCc2ccc(O)cc2)[C@H](O)[C@@H](O)[C@H]1O | inactive
CC(=O)c1cnc2ccc(-c3cc(Cl)c(O)c(Cl)c3)nc2c1NC1CCC(CN(C)C)CC1 (stereo not given) | 11.9 nM (active) and 2.9 nM (active)
CCc1c(O)cc(O)c(C(=O)c2ccc(OCCN3CCOCC3)c(OC)c2)c1CC(=O)N(CCOC)CCOC | 0.235 µM (active)
Cn1cnc([N+](=O)[O-])c1Sc1ncnc2nc[nH]c12 | 2.15 µM (active) and 2.35 µM (active)
Cc1ccc(C(=O)Nc2ccc(S(=O)(=O)O)c3cc(S(=O)(=O)O)cc(S(=O)(=O)O)c23)cc1NC(=O)c1cccc(NC(=O)Nc2cccc(C(=O)Nc3cc(C(=O)Nc4ccc(S(=O)(=O)O)c5cc(S(=O)(=O)O)cc(S(=O)(=O)O)c45)ccc3C)c2)c1 | inactive
C[C@@H](c1ncncc1F)[C@](O)(Cn1cncn1)c1ccc(F)cc1F | inactive
C=CC(=O)Nc1cc2c(Nc3ccc(F)c(Cl)c3)ncnc2cc1OCCCN1CCOCC1 | 944 nM (active) and 742 nM (active)
Oc1c(Cl)cc(Cl)c2cccnc12 | 8.33 µM (active)
CC[N+](CC)(CC)CCOc1cccc(OCC[N+](CC)(CC)CC)c1OCC[N+](CC)(CC)CC | inactive
C#CCN[C@@H]1CCc2ccccc21 | inactive

Compound | Potency
Fc1cc(-c2cccc3ncc(-c4cnn(C5CCNCC5)c4)nc23)cc(F)c1CN1CCOCC1 | 731 nM (active) and 833 nM (active)
O=C1CSC(=O)N1C(CCc1ccncc1)COc1ccc(-c2cccc([N+](=O)[O-])c2)cc1 (stereo not given) | 4.17 µM (active)
NC(=O)c1cccc2cn(-c3ccc([C@@H]4CCCNC4)cc3)nc12 | 10.3 µM (active) and 16.6 µM (active)
C1COC(NC(C2CC2)C2CC2)=N1 | inactive
COc1cc2c(cc1OC)CN(CCc1ccc(NC(=O)c3cc(OC)c(OC)cc3NC(=O)c3cnc4ccccc4c3)cc1)CC2 | inactive
CCCCOc1c(C(=O)c2c(F)cc(C)cc2F)cnc2n[nH]cc12 | 461 nM (active) and 468 nM (active)
CC(C)CC(=O)Nc1n[nH]c2c1CN(C(=O)C1CCN(C)CC1)C2(C)C | 259 nM (active) and 468 nM (active)
Cc1nc2n(c(=O)c1CCN1CCC(c3noc4cc(F)ccc34)CC1)CCCC2 | inactive
CCn1cc(C(=O)O)c(=O)c2cc(F)c(N3CCNCC3)cc21 | inactive
CNC1CCCN(c2c(F)cc3c(=O)c(C(=O)O)cn(C4CC4)c3c2OC)C1 (stereo not given) | inactive
Clc1ccc(C2(c3ccc(-c4cn[nH]c4)cc3)CCNCC2)cc1 | 5.17 µM (active) and 7.42 µM (active)
CC(=O)N(O)CCCCCNC(=O)CCC(=O)N(O)CCCCCNC(=O)CCC(=O)N(O)CCCCCN | 5.9 µM (active)
CO[C@@H]1COCC[C@@H]1N[C@@H]1CC[C@@](C(=O)N2CCc3ncc(C(F)(F)F)cc3C2)(C(C)C)C1 | inactive
Cc1cnc(CNC(=O)c2c(=O)c3ccc(N4CCCN(C)CC4)nc3n3c2sc2ccccc23)cn1 | 1.68 µM (active)
Nc1cc(C(Cl)=C(Cl)Cl)c(S(N)(=O)=O)cc1S(N)(=O)=O | inactive
CCOC(=O)C1=C(N)Oc2ccc(Br)cc2C1C(C#N)C(=O)OCC (stereo not given) | 8.33 µM (active) and 11.6 µM (active)
Cc1cnc(Nc2ccc(N3CCN(C)CC3)cc2)nc1Nc1cccc(S(=O)(=O)NC(C)(C)C)c1 | 0.206 µM (active)
N=c1nc(N2CCCCC2)cc(N)n1O | inactive
CCOC(=O)c1ncn2c1CN(C)C(=O)c1cc(F)ccc1-2 | inactive
CCCn1c(=O)c2[nH]c(-c3cnn(Cc4cccc(C(F)(F)F)c4)c3)nc2n(CC)c1=O | inactive
